# CRFR2-BP antag – CRF-BP/CRF-R2 complex antagonism; HEK293 CRF-R2/CRF-BP, CRF-induced calcium fluorescence; inhibition, % at 11.8 µM; 0.59% of 350,000 active;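 active means inhibition of the ligand-induced calcium signal above about 50% at the single tested concentration, limit read from the data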
# Keap1 Nrf2 FP – Keap1-Nrf2 (human) interaction inhibition | Q14145 | Keap1 Kelch-Nrf2 peptide fluorescence polarization, 1536-well | inhibition, % at 9.4 µM | 0.15% of 340,000 active | AID 504523; in the data active means inhibition above about 12%;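 further: human Keap1 Kelch domain with fluorescein labeled Nrf2 9mer peptide probe; 0% = neutral control wells and 100% = peptide positive control; higher means more block of Keap1 binding to Nrf2 peptide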
# Target sequence (Q14145 whole entry, looked up, the tested form may be a part): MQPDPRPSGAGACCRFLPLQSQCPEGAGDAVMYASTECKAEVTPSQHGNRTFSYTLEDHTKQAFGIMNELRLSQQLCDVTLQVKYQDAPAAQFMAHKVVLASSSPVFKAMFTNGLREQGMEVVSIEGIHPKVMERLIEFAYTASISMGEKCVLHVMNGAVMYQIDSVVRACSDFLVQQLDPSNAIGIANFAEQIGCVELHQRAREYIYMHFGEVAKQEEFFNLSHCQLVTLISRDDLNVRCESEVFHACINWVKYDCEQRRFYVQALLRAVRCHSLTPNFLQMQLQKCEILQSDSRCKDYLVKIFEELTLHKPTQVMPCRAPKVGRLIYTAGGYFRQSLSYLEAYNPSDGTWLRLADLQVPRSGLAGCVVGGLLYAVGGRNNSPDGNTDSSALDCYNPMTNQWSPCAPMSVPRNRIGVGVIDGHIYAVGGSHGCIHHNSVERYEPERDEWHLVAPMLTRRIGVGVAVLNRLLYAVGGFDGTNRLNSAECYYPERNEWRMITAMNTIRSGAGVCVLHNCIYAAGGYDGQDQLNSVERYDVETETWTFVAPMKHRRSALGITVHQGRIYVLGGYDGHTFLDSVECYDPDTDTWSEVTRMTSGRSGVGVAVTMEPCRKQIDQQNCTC
# CRFBP-R2 agonist – agonists of human CRF-binding protein/CRF-R2 receptor complex. HEK293 CRF-R2/CRF-BP, calcium dye fluorescence (FLIPR); percent of saturating CRF peptide response. activation, % at 13.2 µM. 0.46% of 350,000 active. AID 588473;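 active means activation of at least 50%, plus an integration ratio under a set limit after plate pattern correction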;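 further: plate controls were neutral control wells without compound for no effect and CRF at EC100 for full effect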
# RTF Ca sens inh – cardiac RTF calcium desensitization | 0.12% of 340,000 active | P19429+P45379 | IANBD-labeled cardiac RTF, Ca2+ fluorescence | inhibition, % at 7.15 µM;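 active means inhibition above the mean inhibition of all tested compounds plus 3 SD, cut at about 17% in these data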;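 further: assay run at fixed EC70 calcium of 1.6 mM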
# C-LANA FP – blocks KSHV LANA C-terminal domain binding to DNA. MBP-C-LANA/FAM-LBS DNA binding, fluorescence polarization. inhibition, % at 9 µM. 0.078% of 340,000 active;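 active means highest replicate inhibition at or above 60% at 9 µM, even if other replicates fall short; inactive means all replicates below 60% inhibition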;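 further: 0% = neutral control wells and 100% = 4 µM acridine orange control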
# cardiac RTF act – cardiac RTF calcium sensitization | P19429+P45379 | IANBD-labeled TnC RTF fluorescence at EC20 calcium; 0% EC20 calcium, 100% full calcium | activation, % at 7.2 µM | 0.24% of 340,000 active | AID 493008;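 active means activation above the mean over all tested compounds plus 3 SD, cut at about 30% in these data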;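 further: rise in fluorescence read as greater calcium sensitivity of cardiac thin filaments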
# The depositor's hits bear a star; · = not tested or not shown. Sampled rows, rich in hits. Any-hit rate of the full collection: about 1.3%.
SMILES,CRFR2-BP antag,Keap1 Nrf2 FP,CRFBP-R2 agonist,RTF Ca sens inh,C-LANA FP,cardiac RTF act
COc1ccc(CN2CCC(n3nccc3NC(=O)c3ccc4c(c3)OCO4)CC2)cc1C,-2,-5,1,-5,0,2
COc1ccc(C(=O)Nc2ccc(O)c3ccccc23)cc1,4,1,-2,-12,1,9
CC(C)(CNC(=O)c1cc(Cl)c(O)c(Cl)c1)N1CCCCC1,55*,-9,-3,-4,-1,-8
CCOC1=CC(=O)N(Cc2ccccc2)C1,2,1,1,-2,-2,-1
Cc1ccc(NC(=O)CSc2nc3ccccc3c(=O)n2CCCC(=O)NCCCN2CCOCC2)cc1,72*,-2,3,-2,-1,1
CCOC(=O)c1c(N2C(=O)Nc3ccccc3N2O)n[nH]c1-c1cccc(Cl)c1,68*,-1,0,-1,-1,-1
O=[n+]1c2c(n([O-])c3cc(F)c(N4CCCC4)cc31)CCCC2,-20,-18,55*,-84,39,79*
O=C(COC(=O)COc1ccccc1[N+](=O)[O-])Nc1ccc(S(=O)(=O)N2CCCCC2)cc1,11,0,2,-2,0,-3
Cc1cc(NC(=O)COC(=O)c2nccnc2N)n(-c2ccccc2)n1,-13,-5,-1,1,2,13
O=c1[nH][nH]cc1C=Nc1ccc(Cl)cc1,72*,-1,-1,-1,0,-6
CC1CCN(CCC(=O)Nc2nccs2)CC1,-3,1,-1,0,-1,-6
CNC(=O)c1sc(N2N=C3/C(=C/c4ccccc4)CCCC3C2c2ccccc2)nc1C (centres undefined),-56,-5,64*,-2,1,3
Cc1c(CC(Cl)(Cl)Cl)c2c(n1O)CC(C)(C)CC2=O,74*,2,55*,1,1,-4
COC(=O)c1cc(NC(=O)c2ccccc2)c(=O)oc1/C=C/Nc1ccc(Oc2ccccc2)cc1,-167,-190,138*,-254,9,113*
Cc1cc(OCC(=O)Nc2ccc(S(=O)(=O)NC3=NCCCCC3)cc2)c(C(C)C)cc1Cl,-56,-7,1,-1,0,-1
C=CCN1C(=O)/C(=C/c2ccc(OC(C)=O)c(OCC)c2[N+](=O)[O-])SC1=S,59*,-15,46,-5,-4,-6
COc1ccc(/C=C2\OC(=S)N(C)C2=O)cc1,1,1,-2,-4,2,-2
CCOC(=O)c1cnc2ccc(C(=O)OC)cc2c1NCCN1CCOCC1,11,-2,0,-8,1,2
COc1ccc(CN2CCN(C(=O)c3ccc(-c4ccccc4)cc3)CC2)c(OC)c1OC,-2,-2,2,-11,0,1
O=C1CC(c2ccccc2)n2nc(NC(=O)C3CCCO3)nc2N1 (centres undefined),-6,1,0,-13,0,4
Cc1n[nH]c(=S)n(/N=C/c2cccs2)c1=O,115*,1,1,-1,0,2
Cc1ccc(OCc2cc(C(=O)N3CCN(CC(=O)NC(C)C)CC3)no2)cn1,72*,1,0,-2,1,-1
COC(=O)c1ccc(Sc2ccc(Cl)cc2)c(N)c1,73*,0,-1,-2,-1,-4
NS(=O)(=O)c1ccc(NC(=O)CSc2nc3c(c(=O)[nH]2)CCCC3)cc1,2,4,-2,-40,1,-7
CN1CCCC(CC2c3ccccc3Sc3ccccc32)C1 (centres undefined),-14,2,1,5,0,-3
SMILES,CRFR2-BP antag,Keap1 Nrf2 FP,CRFBP-R2 agonist,RTF Ca sens inh,C-LANA FP,cardiac RTF act
Cc1ccc(S(=O)(=O)ON2C(=O)c3ccccc3C2=O)c(C)c1,63*,-15,2,-5,0,1
CC(C)N(C(=O)COC(=O)c1cncc(Br)c1)C(C)C,104*,-4,2,-1,-1,2
CCCc1cc(=O)[nH]c(SCC(=O)c2ccc3c(c2)OCCO3)n1,25,2,6,0,0,0
CNC(=O)CC1C(=O)N(c2ccc(F)cc2)C(=S)N1NC(=O)c1ccc(Br)cc1 (centres undefined),-19,6,4,-1,0,-3
Cc1nc2c(s1)sc1ccccc12,51*,-3,1,0,0,2
CCOc1ccc(S(=O)(=O)Nc2cccnc2)cc1,53*,4,-1,-6,1,-1
CCOC(=O)C(Cc1ccccc1)NC(=O)CCc1nnc2ccc(N3CCCC3)nn12 (centres undefined),58*,3,0,-3,1,3
Cc1nc2c(c(=O)c3ccccc3n2C)c(=O)n1C1CCCCCC1,4,7,51*,-1,3,8
O=[n+]1c2c(n([O-])c3ccccc31)CCC2,5,-3,-4,2,-1,17
CCCS(=O)(=O)N1CCC(C(=O)NCCCOC(C)C)CC1,60*,-4,3,-10,1,8
Cc1ccc2c(CC(=O)Nc3sccc3C(N)=O)coc2c1,-58,-2,95*,-7,-1,0
COc1ccc(C(C(=O)NC2CCCCC2)N(C(=O)c2sc(C)nc2C)c2ccc(OC)cc2)cc1 (centres undefined),64*,2,-2,-4,1,4
Cn1nc(NC(=O)CC(C)(C)CC(=O)O)c2ccccc21,5,2,1,·,1,·
COc1ccc(S(=O)(=O)N(C)CC(=O)NCCc2ccccc2)cc1OC,1,0,-1,-8,0,4
CC(OC(=O)c1ccc2c(c1)OCO2)C(=O)NC1CCCCC1C (centres undefined),4,3,-1,-22,1,-4
COc1ccc(-c2nnc(Nc3ccc(S(=O)(=O)Nc4nccs4)cc3)c3ccccc23)cc1,61*,-6,-4,-1,-1,-5
O=c1c2c(-c3ccc([N+](=O)[O-])cc3)csc2nc2n1CCC2,11,-4,-2,2,-1,-5
COc1cccc(CN2CC(C(=O)NCc3ccc(Cl)s3)CCC2=O)c1 (centres undefined),63*,-3,1,4,0,-4
O=C(O)COc1ccc(/C=C2/SC(=S)N(Cc3ccccc3)C2=O)cc1,7,-3,-1,-5,-2,-3
CC(=O)c1cc(NC(=O)c2cccc(C(F)(F)F)c2)c(=O)oc1C,10,0,0,·,2,·

# Screening results (PubChem)
